Measurements: ChEMBL document CHEMBL4513216, “Probing the Open Global Health Chemical Diversity Library for Multistage-Active Starting Points for Next-Generation Antimalarials” (ACS Infect Dis, 2020)
The campaign covered roughly 68,000 compounds. About 2,700 (4%) showed an effect of 50% or more. The sample as a whole holds a higher share of strong results than the screen did.

System: Plasmodium berghei
Experiment: Screen against P. berghei liver stage (PbLuc), transformed with Luciferase, at 2uM
Assay type: functional, HepG2
Settings: tested at 2 uM

Row | Compound | INHIBITION
1 | CCc1nnc(CN(CC)C(=O)C2CC(=O)N(C(C)(C)C)C2)o1 (configuration not stated) | 50.86%
2 | CC(C)n1cnnc1C1CCCN(S(=O)(=O)CC2CCCC2)C1 (configuration not stated) | 60.42%
3 | CCOc1ccc(CN2CCCC(c3cc4ncccc4[nH]3)C2)cc1 (configuration not stated) | -12.12%
4 | O=C1CCc2cc(NC(=O)C3CCCN3c3nccs3)ccc2N1 (configuration not stated) | -73.41%
5 | CCNC(=O)N(C)C(c1cccnc1)C(C)C (configuration not stated) | 42.2%
6 | CCc1cc(N(C)CCC(O)c2ccccc2)n2nccc2n1 (configuration not stated) | 53.12%
7 | O=C(O)c1nnn(-c2ccccc2F)c1-c1ccncc1 | 37.61%
8 | O=S(=O)(N1CCOCC1)N1CCC(Oc2cnccn2)CC1 | -7.91%
9 | COc1cc2c(nn1)CCN(Cc1nc(Cc3ccccc3)no1)C2 | 48.93%
10 | CCN1CC(C(=O)NC(C)(C)C(=O)OC)CC1=O (configuration not stated) | -59.42%
11 | Cn1cncc1CN1CCC2(CC1)COCCN(S(C)(=O)=O)C2 | -38.72%
12 | O=C(O)c1ccn(-c2cccc(NC(=O)c3ccccc3Cl)c2)n1 | 23.43%
13 | Cc1cnc(CN2CCCC(c3nc4ccccc4n3C(C)C)C2)o1 (configuration not stated) | 37.77%
14 | COC(=O)CC(NC(=O)CCn1cccn1)c1ccc(C)cc1 (configuration not stated) | 60.13%
15 | COc1ncccc1CNC(=O)NCCNS(C)(=O)=O | 6.3%
16 | COc1ccc(-c2cc3nc([C@H](C)NC(=O)C4CC4)nn3cn2)cc1 | 20.72%
17 | Cc1cc(C[C@@H]2COC[C@@H]2NC(=O)CCN2Cc3ccccc3C2)on1 | 14.1%
18 | Clc1ccc(C2(CNC3=NCCN3)CC2)cc1 | 53.98%
19 | CN(C)C(=O)c1cnc2n1CCN(Cc1ccccc1)C2 | -26.24%
20 | CCS(=O)(=O)N1C[C@@H](c2nnc(C)o2)C[C@H]2OCC[C@H]21 | 11.87%
21 | COc1ccccc1C1CC(=O)Nc2nc(N3CCCCC3)sc21 (configuration not stated) | -71.12%
22 | Cc1ccc(CN2CC[C@H]3[C@H]2CCN3S(C)(=O)=O)s1 | -25.95%
23 | CCC1CN(Cc2cccc(C(=O)N(C)C)c2)CCN1CCOC (configuration not stated) | 2.77%
24 | Cc1cc(C(=O)N2C[C@@H]3C(CN(C)CCCn4cccn4)[C@@H]3C2)c(C)o1 (some centres not stated) | -6.53%

Row | Compound | INHIBITION
25 | O=C(c1cc[nH]n1)N1CCC2(CC1)CC(Oc1cccnc1)CO2 (configuration not stated) | -0.83%
26 | CN1CCN(c2ncnc3c2CCN(C(=O)c2cccn2C)CC3)CC1 | -4.99%
27 | CN1CCN(C(=O)C2CCN(c3cccnn3)CC2)CC1 | 54.49%
28 | O=C1COc2ccc(C(=O)NS(=O)(=O)c3cc(F)ccc3F)cc2N1 | -9.66%
29 | CCc1cc(NCCC(F)(F)F)nc(N2CCOCC2)n1 | 35.15%
30 | Cc1nc(C(C)C)sc1C(=O)N1CCN(C2CCSCC2)CC1 | 18.77%
31 | Cc1nc2cc(O)nn2c(C)c1CCC(=O)N(C)Cc1cscn1 | -1.73%
32 | CCC1CC(=O)NCc2nc3sc(C)cn3c21 (configuration not stated) | -18.57%
33 | CN(C)C(C(=O)N1CCN(CCn2cccc2)CC1)c1cccc(F)c1 (configuration not stated) | 69.67%
34 | Cc1cc(CN2CCC(CNC(=O)c3ccc(C#N)cc3)C2)[nH]n1 (configuration not stated) | 39.57%
35 | CC(C)c1nccn1Cc1cc(C(=O)NCC(F)(F)F)n[nH]1 | -7.52%
36 | COc1cc(C(=O)N2CCC(c3n[nH]c(C4CC4)n3)CC2)ccc1C | 10.5%
37 | Cn1ncc2c(=O)[nH]c(CN3CCCC3CC3CCCCC3)nc21 (configuration not stated) | -5.15%
38 | COCCC1COC2(CCN(C(=O)c3ccncc3)CC2)C1 (configuration not stated) | 2.5%
39 | O=C(Nc1cccnc1)C1=Cc2ccccc2OC1 | 3.62%
40 | CC(C)(C)NC(=O)C1CSCN1S(=O)(=O)c1cccc(F)c1 (configuration not stated) | 7.74%
41 | COCC1Cn2nnc(-c3cnn(C)c3)c2CN1Cc1ccco1 (configuration not stated) | 14.97%
42 | O=C(c1c(F)cc(Br)cc1F)N1CCc2cnccc21 | -62.99%
43 | CCC[C@@H]1CN(Cc2ccccc2-c2ccco2)C[C@H]1NC(C)=O | 28.19%
44 | C=C(C)CNc1ccc(C(=O)N(CC)Cc2nccn2C)cn1 | -13.51%
45 | CCS(=O)(=O)N(C)C1CCN(C(=O)c2cccc(Cl)c2)CC1 | -41.98%
46 | Cc1cc(F)ccc1N1CCC(N2C[C@@H](CN(C)C)[C@@H](CO)C2)CC1 | 35.54%
47 | COc1cccc2sc(N3CC(OC(C)=O)C3)nc12 | -5.98%
48 | COc1cc(C(=O)N2CC(Oc3ccccc3Cl)C2)ccn1 | 14.88%

Row | Compound | INHIBITION
49 | CCn1c(N)nc2cc(C(=O)N(C)Cc3cc(C(C)(C)C)n[nH]3)cnc21 | 58.17%
50 | CCCNc1ncc(CN2CCC3(CCNC(=O)CC3)CC2)cn1 | 56.78%
51 | Cc1noc(CNc2ccc(OC(F)F)cc2OC(F)F)n1 | 57.23%
52 | O=C(NCC(=O)N1CCCC1)c1nn(-c2ccccc2F)cc1O | -8.52%
53 | O=C(O)[C@]12CCCN(CC3CCOC3)C[C@H]1CN(c1ncccn1)C2 (some centres not stated) | 13.16%
54 | CCOCC1CN(C(=O)c2ccncn2)Cc2cnn(CC)c21 (configuration not stated) | 4.99%
55 | COc1cccc(C(=O)NS(=O)(=O)c2cccc(C#N)c2)c1 | -49.9%
56 | CN(C)CC(=O)N1Cc2ncn(C)c2C(COCC2CCOCC2)C1 (configuration not stated) | 6.8%
57 | CC(=O)N1N=C(c2ccco2)OC1C(=O)NCCc1ccc(O)cc1 (configuration not stated) | 20.42%
58 | COc1cc(C)c(CN2CCc3nc4ccsc4c(=O)n3CC2)cc1C | 36.56%
59 | COc1ccccc1CC(=O)N1CCC(NCc2ccccn2)CC1 | 57.64%
60 | Cc1ccc(C(=O)N2CCC3(CCN(Cc4ccccn4)C3=O)C2)cn1 (configuration not stated) | 17.64%
61 | CC(=O)N1CCC2(CC1)COC(COCc1ccccn1)C2 (configuration not stated) | 53.55%
62 | O=C(NCCCc1nc(=O)[nH][nH]1)c1ccc(Cl)cn1 | 43.28%
63 | Cn1cnnc1SCC(=O)N1C[C@@H]2CC[C@H]1CN(Cc1cccnc1)C2 | 12.74%
64 | CCN1C(=O)CCCC12CCCN(C(=O)c1occc1C)C2 (configuration not stated) | 46.87%
65 | COc1cc(C2SCC(=O)Nc3n[nH]cc32)cc(OC)c1O (configuration not stated) | -33.37%
66 | CC1N(CC2CC2)C(=O)COC12CCN(C(=O)c1cccs1)CC2 (configuration not stated) | 32.04%
67 | CNc1ccccc1C(=O)N(C)CCc1ccccc1 | -88.87%
68 | CC(C)(CO)CCCNC(=O)NC1(c2cccc(F)c2)CC1 | 57.16%
69 | CN1CCCC(N2CCN(c3cc(C(F)(F)F)ccn3)CC2)C1 (configuration not stated) | -3.43%
70 | Cc1cc(C)n(-c2nc(C(=O)NCCN3CCC(C)CC3)cs2)n1 | -39.93%
71 | Cc1ccc2c(c1)SCC(=O)N2CC(=O)N1CCC[C@H]1c1nc(C)no1 | 22%
72 | O=C(CCNS(=O)(=O)c1ccc(F)cc1)NCc1ccoc1 | 12.01%
